Only a selection was taken, and hits are over-represented in it overall.
APEX1 inh – qHTS Assay for Inhibitors of the Human Apurinic/apyrimidinic Endonuclease 1 (APE1) | actives 0.35% (n = 350,000) | Potency, µM (titrated, usually from 65.8 µM), for inactives: top-dose activity change, negative = inhibition, hits mostly inhibitors | DNA repair nuclease/redox regulator APEX1 (Homo sapiens), P27695 | recombinant APE1, TAMRA/BHQ-2 abasic DNA cleavage fluorescence;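 further: plate controls were vehicle for no effect and reference inhibitor for full effect; nearly all actives have a fitted effect of over 55% in size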
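Activity was derived from the fluorescence gain between first and third kinetic reads (60 s intervals, ex 525/em 598 nm) after 50 nM THF-abasic TAMRA/BHQ-2 duplex was added to 0.75 nM APE1 preincubated 15 min with compound.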
L3MBTL1 block – qHTS Assay for the Inhibitors of L3MBTL1 | Potency, µM (highest dose often 57.1 µM), without a hit: top-dose activity, negative = inhibition, usual class: inhibitors | AID 485360, 2010 | AlphaScreen L3MBTL1–H3K9me1 peptide binding | actives 0.66% (n = 230,000); further: nearly all actives have a fitted effect of over 60% in size
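First, the protein-peptide complex forms for 30 min at room temperature (L3MBTL1 50 nM, biotinylated H3K9me1 peptide 75 nM). Next, compounds are pin-transferred and incubated 30 min. Finally, AlphaScreen beads are added and read after 30 min.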
BLM helicase inh – qHTS Assay for Inhibitors of Bloom's syndrome helicase (BLM); RecQ-like DNA helicase BLM (Homo sapiens), P54132; recombinant BLM DNA unwinding, fluorescence dequenching; Potency, µM (series often up to 56.1 µM), inactives show at the top dose activity change, negative = inhibition, usual class: inhibitors; AID 2528, 2010; actives 0.2% (n = 350,000);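 further: plate controls were vehicle for no effect and no enzyme for full effect; nearly all actives have a fitted effect of over 35% in size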
TDP1 block – qHTS Assay for Inhibitors of Tyrosyl-DNA Phosphodiesterase (TDP1); recombinant TDP1, AlphaScreen DNA substrate cleavage; Potency, µM (top dose mostly 130 µM), for the others: at the highest dose activity change, negative = inhibition, hits mostly inhibitors; actives 0.28% (n = 350,000); AID 485290, 2010; further: nearly all actives have a fitted effect of over 40% in size
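Here, a 5' biotin and 3' phosphotyrosine-FITC DNA oligonucleotide reports Tdp1 activity: intact substrate bridges AlphaScreen beads, while cleavage leaves a 3' phosphate and drops signal. All incubations at room temperature.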
JMJD2E inh – qHTS Assay for Inhibitors of Human Jumonji Domain Containing 2E (JMJD2E); Lysine-specific demethylase 4E (Homo sapiens), B2RXH2; JMJD2E catalytic domain, FDH-coupled NADH fluorescence (FDH is formaldehyde dehydrogenase); Potency, µM (series often up to 57.1 µM), inactives show at the top dose activity change, negative = inhibition, most hits filed as inhibitors; actives 1.6% (n = 230,000); active means well fitted inhibition curve with a large enough effect, not every such curve was filed as active; inconclusive means small, poorly fitted or top-dose-only effect, or another doubt; inactive means no such curve, though single readings can be large or run the other way;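 further: 0% = wells with enzyme and -100% = buffer wells without enzyme; nearly all actives have a fitted effect of over 50% in size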
RECQ1 helicase – qHTS Assay for Inhibitors of RecQ-Like Dna Helicase 1 (RECQ1). RECQ1 DNA unwinding, red fluorescence kinetic read. Potency, µM (highest dose often 57.3 µM), for the others: at the top dose activity, negative = inhibition, actives largely listed as inhibitors. actives 0.54% (n = 240,000);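 further: plate controls were vehicle for no effect and no enzyme for full effect; nearly all actives have a fitted effect of over 30% in size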
Target sequence (P46063 whole entry, looked up): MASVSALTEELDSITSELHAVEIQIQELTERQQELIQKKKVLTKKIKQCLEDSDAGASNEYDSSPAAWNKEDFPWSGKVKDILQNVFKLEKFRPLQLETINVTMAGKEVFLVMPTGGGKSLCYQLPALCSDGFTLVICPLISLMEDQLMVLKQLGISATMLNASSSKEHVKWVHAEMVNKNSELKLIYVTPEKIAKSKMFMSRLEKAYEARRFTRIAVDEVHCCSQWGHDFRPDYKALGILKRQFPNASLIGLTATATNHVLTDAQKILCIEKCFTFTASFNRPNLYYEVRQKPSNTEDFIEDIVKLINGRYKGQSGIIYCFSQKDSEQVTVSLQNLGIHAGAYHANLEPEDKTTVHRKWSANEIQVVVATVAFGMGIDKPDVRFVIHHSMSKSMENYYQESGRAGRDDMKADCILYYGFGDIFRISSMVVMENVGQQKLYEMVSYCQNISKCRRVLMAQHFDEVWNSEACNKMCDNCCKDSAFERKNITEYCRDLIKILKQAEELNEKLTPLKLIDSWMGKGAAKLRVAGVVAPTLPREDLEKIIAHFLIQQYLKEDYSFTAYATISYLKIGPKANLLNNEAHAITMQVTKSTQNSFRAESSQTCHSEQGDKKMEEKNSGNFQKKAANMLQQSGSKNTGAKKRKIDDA
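RECQ1T1 50 nM; forked duplex (20 bp + 30-nt ss tails) 200 nM, ATP 2 mM final; pH 8.0, 2 mM MgCl2, 2.5 ug/ml poly(dI-dC); 15 min compound preincubation; discontinuous kinetic read over 2 h at RT.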
* = called active by the depositor; i = inactive; u = inconclusive; x = no result given; ! = not confirmed by another sample; [ ] = another dose, or the depositor's remark. Unless noted, the call rests on the fitted dose curve; in most records, active means well fitted curve in the direction sought with a large enough effect; inconclusive means small, poorly fitted or top-dose-only effect, or another doubt; inactive means no such curve, though single readings can be large; an effect the other way counts as inactive or inconclusive. Unless noted, on the % scale 0 is the no-effect control and ±100 the full control effect; potency means the concentration at half of the fitted maximal effect.

SMILES	APEX1 inh	L3MBTL1 block	BLM helicase inh	TDP1 block	JMJD2E inh	RECQ1 helicase
FC(F)(F)c1cnc(C(c2ccccn2)c2ncn[nH]2)c(Cl)c1 (stereo not given)	-2.3%	8.91µM*	1.1%	2.9%	25.1µM*	-5.2%
Cc1ccc(C)c(OCC(=O)Nc2cc(NC(=O)COc3cc(C)ccc3C)cc(C(=O)O)c2)c1	-34.4%	0.8%	-20.4%	50.1µM*	x	x
OCCCc1ccccc1	23.9%	x	4.9%	5.6%	x	-13.9%
Cc1ccc2nc3sc(C(=O)Nc4ccc(F)cc4)cc3cc2c1	u	-2.4%	-10.4%	10µM*	x	x
CCOC(=O)c1c(-n2c(C)cc(C=O)c2C)sc2c1CCCC2	0.0%	-3.6%	-6.8%	7.8%	-0.5%	-4.5%
CCCCn1c(NC(=O)c2ccccc2)c(C#N)c2nc3ccccc3nc21	u	-17.3%	1.58µM*	9.4%	u	3.55µM*
CC1CCN(C2=C(NS(=O)(=O)c3ccccc3)C(=O)c3ccccc3C2=O)CC1	u	11.2µM*	-9.6%	x	u	-13.6%
Cc1ccc(-n2nc(C)c3c2OC(N)=C(C#N)C3c2ccco2)cc1 (stereo not given)	-3.0%	u	-2.3%	8.6%	-20.8%	-5.3%
Cc1c(C(=O)OCC(=O)N2CCC(C)CC2)oc2ccccc12	14.7%	9.7%	x	x	x	x
CC1CC2OC2/C=C\C=C/C(=O)Cc2c(Cl)c(O)cc(O)c2C(=O)O1 (stereo not given)	-0.3%	x	-2.5%	2.0%	x	-3.4%
O=C(Nc1ccccc1)N1CCCC2(CCN(S(=O)(=O)c3ccccc3)CC2)C1	-3.5%	x	5.9%	x	x	i
COc1cccc(/C=N/Nc2nc3ccccc3[nH]2)c1O	-1.7%	19.2%	-11.0%	12.3%	4.47µM*	-14.1%
C[C@H]1O[C@@H](O[C@H]2CC[C@@]3(C)C(CC[C@]4(C)C3C=C[C@]35OC[C@@]6(CCC(C)(C)C[C@H]63)[C@@H](O)C[C@]54C)[C@]2(C)CO)[C@H](O)[C@@H](O[C@@H]2O[C@H](CO)[C@@H](O)[C@H](O)[C@H]2O)[C@H]1O (stereo not given in full)	21.2µM*	-2.3%	x	-9.4%	x	x
CC(=O)N(O)CCCCCNC(=O)CCC(=O)N(O)CCCCCNC(=O)CCC(=O)N(O)CCCCCN	7.3%	15.1%	4.5%	7.2%	22.4µM*	8.9%
CN1C(C(=O)NCC2CC2)CC2Cn3c(nc4cc5ccccc5cc43)C21 (stereo not given)	3.98µM*	x	-4.2%	x	u	10.7%
Nc1ccccc1Sc1nc2ccccc2[nH]1	6.8%	u	-0.8%	8.1%	12.6µM*	-7.3%
CN(Cc1c(O)ccc2c1oc(=O)c1ccccc12)C1CCCCC1	-0.1%	x	2.4%	x	25.1µM*	-8.6%
Cc1cc([N+](=O)[O-])nn1CC(=O)N/N=C/c1ccccc1O	-3.7%	u	0.4%	9.6%	7.94µM*	-2.1%
Nc1nnnn1CC(=O)N/N=C/c1cc([N+](=O)[O-])ccc1O	-1.3%	0.159µM*	0.0%	8.6%	7.94µM*	-1.3%
O=[N+]([O-])c1ccc(O)c(/C=N/Nc2ccccn2)c1	-0.4%	12.6µM*	2.0%	8.2%	u	-6.5%
Cc1ccc2nc(/C(C#N)=C/c3cccc(Br)c3)[nH]c2c1	x	x	-18.3%	x	x	x
C=CCn1c(O)c(CN2CCN(Cc3ccccc3)CC2)c(C)c(C#N)c1=O	-6.3%	x	-1.8%	-1.1%	u	-21.3%
Cc1cccc(-c2csc(N3CCC(C(N)=O)CC3)n2)c1	-5.4%	x	x	x	x	x
COc1cccc(C2c3c(ncn(-c4ccccc4C#N)c3=N)Oc3ccc4ccccc4c32)c1 (stereo not given)	x	x	x	3.1%	x	x
CCOC(=O)c1ccc(NC(=O)CSc2ncc(S(=O)(=O)c3ccc(C)c(Cl)c3)c(=O)[nH]2)cc1	x	x	-5.9%	4.1%	x	x
SMILES	APEX1 inh	L3MBTL1 block	BLM helicase inh	TDP1 block	JMJD2E inh	RECQ1 helicase
CCCC(=O)OCCNc1cc(SCc2ccco2)c2nonc2c1[N+](=O)[O-]	5.9%	u	12.6µM*	1.4%	-1.3%	3.4%
O=C(NC1(O)C(=O)c2ccccc2C1=O)c1ccc(C(F)(F)F)cc1	0.3%	x	u	-1.9%	u	13.3%
CS(=O)(=O)N1CCN(c2ccc([N+](=O)[O-])c(NCc3ccccc3)c2)CC1	-1.5%	-5.0%	-4.3%	5.4%	1.2%	-12.8%
COc1cccc(/C=N\NC(=O)Cn2nnc3ccccc32)c1O	-1.6%	-8.3%	-4.9%	-2.5%	28.2µM*	19.2%
O=C1CCCc2c1cc(-c1ccccc1)n2-c1ccc(O)cc1	-5.0%	-12.3%	1.2%	3.1%	-6.3%	-1.8%
O=C(O)CCN1C(=O)/C(=C2\C(=O)N(Cc3ccccc3Cl)c3ccccc32)SC1=S	7.52µM*	x	-20.6%	x	x	x
O=C(OCC(=O)N1CCN(C(=O)c2ccco2)CC1)c1ccccc1NCCO	-43.5%	-20.1%	x	44.7µM*	x	x
CCOC(=O)c1cccc(NC(=O)CC(c2ccc(F)cc2)N2Cc3ccccc3C2=O)c1 (stereo not given)	x	x	-0.6%	-2.8%	x	x
O=C(N/N=C/c1sc2ccccc2c1O)c1ccccc1	3.2%	-10.6%	-2.2%	5.3%	22.4µM*	-17.4%
Cc1ccc2nc3sc(C(=O)NCc4ccco4)c(N)c3cc2c1	-2.1%	-1.1%	-4.9%	-7.5%	0.1%	-8.6%
CCOC(=O)Cc1csc(-n2sc3ccccc3c2=O)n1	8.9%	x	-12.5%	6.6%	10µM*	-4.9%
O=C(CCN1C(=O)/C(=C\c2cccs2)SC1=S)Nc1ccccn1	-4.7%	u	-8.9%	2.5%	-6.5%	-13.6%
O=C(CSc1ccc2nc(-c3ccccc3)cn2n1)Nc1cccc(F)c1	x	x	-6.1%	5.4%	x	x
COc1ccc(S(=O)(=O)N2CCC(C(=O)NCc3cccnc3)CC2)cc1OC	73.2%[12.4 µM]	x	-0.8%	4.47µM*	x	x
Fc1ccc(Br)cc1C1C=C(c2ccc(Br)cc2)Nc2nnnn21 (stereo not given)	x	x	-0.1%	9.5%	x	x
CCCCOc1ccc(N=Cc2cccs2)cc1	-1.6%	-11.4%	0.6%	2.7%	-6.9%	-0.9%

High-throughput results (PubChem)
